# High-throughput results from PubChem BioAssay.
# EPAC2 agonist: qHTS for Agonist of cAMP-regulated guanine nucleotide exchange factor 4 (EPAC2): primary screen; hit rate 0.079% among 360,000; Rap guanine nucleotide exchange factor 4 (Homo sapiens), Q8WZA2; AID 720711, 2013; EPAC2 activation, biochemical qHTS; response scale: 100% = 6.5 mM cAMP response; Potency, µM (doses to about 154 µM), inactives show at the highest dose activation, hits mostly activators; note: nearly all actives have a fitted effect of over 50% in size
# Target sequence (Q8WZA2 whole entry, looked up): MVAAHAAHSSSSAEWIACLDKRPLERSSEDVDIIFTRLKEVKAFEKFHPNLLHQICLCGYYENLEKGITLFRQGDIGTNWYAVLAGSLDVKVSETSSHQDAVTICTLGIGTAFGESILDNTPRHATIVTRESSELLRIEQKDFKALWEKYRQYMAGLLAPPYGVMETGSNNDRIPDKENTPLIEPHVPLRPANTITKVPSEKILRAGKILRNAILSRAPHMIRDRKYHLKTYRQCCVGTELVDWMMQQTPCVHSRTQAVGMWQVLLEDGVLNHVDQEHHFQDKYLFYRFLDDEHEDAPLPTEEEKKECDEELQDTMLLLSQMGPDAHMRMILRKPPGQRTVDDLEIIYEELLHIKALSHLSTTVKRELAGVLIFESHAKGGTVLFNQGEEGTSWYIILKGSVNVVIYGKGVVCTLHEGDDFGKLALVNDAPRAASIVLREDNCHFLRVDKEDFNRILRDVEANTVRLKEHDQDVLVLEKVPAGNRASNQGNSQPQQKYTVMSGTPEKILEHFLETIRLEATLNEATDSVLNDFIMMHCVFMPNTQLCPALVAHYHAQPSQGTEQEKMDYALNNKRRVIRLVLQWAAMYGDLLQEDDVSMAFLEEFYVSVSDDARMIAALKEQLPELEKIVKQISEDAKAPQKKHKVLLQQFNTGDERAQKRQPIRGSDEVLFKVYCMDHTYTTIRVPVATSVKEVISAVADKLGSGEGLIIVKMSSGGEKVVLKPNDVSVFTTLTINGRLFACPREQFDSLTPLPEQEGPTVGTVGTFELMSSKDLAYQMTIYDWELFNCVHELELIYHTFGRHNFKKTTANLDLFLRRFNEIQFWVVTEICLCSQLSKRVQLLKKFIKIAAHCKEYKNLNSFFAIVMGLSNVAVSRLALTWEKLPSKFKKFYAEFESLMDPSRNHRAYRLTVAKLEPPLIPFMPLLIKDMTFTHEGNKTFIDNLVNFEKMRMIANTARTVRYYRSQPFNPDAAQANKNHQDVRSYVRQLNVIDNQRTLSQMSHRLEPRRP
#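 Each well held 100 nM EPAC2, 250 nM RAP1B-BODIPY-GDP and 50 uM GDP. Fluorescence, read at 5-min intervals to 30 min, was referenced to a 6.5 mM cAMP positive control.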
# EPAC1 antagonist: qHTS for Antagonist of cAMP-regulated guanine nucleotide exchange factor 3 (EPAC1): primary screen; Potency, µM (series often up to 115 µM), for inactives: at the top dose activity change, negative = inhibition, usual class: inhibitors; hit rate 0.14% among 360,000; EPAC1 GEF assay, Rap1b-BODIPY-GDP exchange fluorescence;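 note: plate controls were vehicle for no effect and positive control for full effect; nearly all actives have a fitted effect of over 50% in size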
# EPAC1 ag: qHTS for Agonist of cAMP-regulated guanine nucleotide exchange factor 3 (EPAC1): primary screen. Rap guanine nucleotide exchange factor 3 (Homo sapiens), O95398. EPAC1 agonist qHTS, biochemical assay; response scale: 100% = response to 6.5 mM cAMP. Potency, µM (doses to about 154 µM), for the others: at the highest dose activation, usual class: activators. hit rate 0.073% among 360,000; note: nearly all actives have a fitted effect of over 60% in size
#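 EPAC1 100 nM, Rap1B–BODIPY-GDP 250 nM, unlabeled GDP 50 uM; compound titration; 5 min RT; kinetic read ex480/em540 at 5-min intervals ×30 min; data normalized to 6.5 mM cAMP agonist control.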
# EPAC2 antag: qHTS for Antagonist of cAMP-regulated guanine nucleotide exchange factor 2 (EPAC2): primary screen; Potency, µM (series often up to 114 µM), for the others: at the top dose activity, negative = inhibition, usual class: inhibitors; EPAC2 GEF exchange of Rap1B-BODIPY-GDP, fluorescence; hit rate 0.18% among 360,000; Rap guanine nucleotide exchange factor 4 (Homo sapiens), Q8WZA2; note: % is set by controls: 0 for no effect and ±100 for the full control effect; nearly all actives have a fitted effect of over 45% in size
# * marks the source's active call; other numbers are inactive results; ? = inconclusive. Only some compounds are listed: those with a hit (about 0.39% of all), similar ones and a draw of the others. Calls come from the whole dose curve; as a rule, active = well fitted curve in the direction sought with a large enough effect; inconclusive = small, poorly fitted or top-dose-only effect, or another doubt; inactive = no such curve, though single readings can be large; an effect the other way counts as inactive or inconclusive. Potency is the fitted concentration of half-maximal effect.
SMILES,EPAC2 agonist,EPAC1 antagonist,EPAC1 ag,EPAC2 antag
CCCCNc1c2c3c(cccc3n(C)c1=O)C(=O)c1ccccc1-2,62%,206%,60%,201%
COc1cc(/C=C2\SC(=S)N(NS(=O)(=O)c3ccccc3)C2=O)cc(OC)c1OC,5%,?,3%,50µM*
NC(=O)c1c(NC(=O)c2c(F)cccc2F)sc2c1CCN(Cc1ccccc1)C2,14%,31%,-60%,38%
C[C@@H]1CCCCO[C@H](CN(C)C(=O)Nc2ccc3c(c2)OCO3)[C@H](C)CN([C@@H](C)CO)C(=O)c2cc(NS(=O)(=O)c3ccc(Cl)cc3)ccc2O1,21%,2%,15%,-3%
CCc1nc2c(OCC(=O)c3ccc(Cl)cc3Cl)cccn2c1N(C=O)Cc1ccccc1,23%,?,-1%,1%
O=C(NC1(O)C(=O)c2ccccc2C1=O)c1c(Cl)cccc1Cl,29%,50µM*,-3%,?
NC(=O)c1c(NC(=O)c2ccccc2)sc2c1CCN(Cc1ccccc1)C2,89µM*,1%,6%,23%
CC(C)C[C@H]1CN([C@@H](Cc2ccc(O)cc2)CN2CCC[C@H]2CN2C(=O)C(=O)NC[C@@H]2Cc2ccccc2)C(=O)C(=O)N1CC1CCCCCC1,-6%,-13%,1%,-6%
CCc1ccc(CNc2ccc(O)cc2)cc1,9%,8.9µM*,0%,15%
CCOc1cc(/C=C2/SC(=S)NC2=O)ccc1OC(=O)c1ccco1,3%,35µM*,3%,35µM*
O=C(O)c1cccc2cccc(-c3c4ccc(=O)c(O)c-4oc4c(O)c(O)ccc34)c12,-4%,32µM*,12%,-28%
CCCN(CCC)C(=O)Cn1c(=O)c2ccccc2n2c(=S)sc(-c3ccccc3C)c12,10%,1%,4%,-2%
NS(=O)(=O)c1ccc(NC(=O)Cc2c(F)cccc2Cl)cc1,-2%,-18%,1%,28µM*
CCCN1C(=O)S/C(=C\c2ccc(N3CCOCC3)o2)C1=O,?,46%,?,6%
N#Cc1cc(C(=O)c2cc(F)ccc2O)cn(-c2nccs2)c1=O,112µM*,36%,?,76%
O=C(NC1(O)C(=O)c2ccccc2C1=O)c1ccccc1,12%,?,-4%,?
COc1cc(F)ccc1-c1csc(C(C)(O)c2ccc(F)c(F)c2)n1 (centres undefined),20%,0%,3%,-16%
O=C1C=CC(c2ccccc2)(c2ccccc2)CC1,12%,4%,1%,45µM*
CCCC[C@@]1(C2CCCC2)Cc2cc(OCC(=O)O)c(Cl)c(Cl)c2C1=O,-3%,-20%,-11%,45µM*
CCCCn1c(NC(=O)c2ccco2)c(S(=O)(=O)c2ccc(C)cc2)c2nc3ccccc3nc21,10%,-13%,-3%,-16%
CCOc1cc(/C=C2\C(=O)N(c3nc(-c4ccc(Br)cc4)cs3)N=C2c2ccccc2)ccc1O,-14%,35µM*,-5%,3%
COc1cc(-c2c(-c3ccsc3)sc3ccccc23)cc(OC)c1OC,6%,8%,21%,?
COC(CNC(=O)c1cccnc1)OC,2%,0%,-6%,28%
Cc1ccccc1C1=C/C(=C(\SS/C(C(=O)c2ccc(OCC(=O)O)c(Cl)c2Cl)=C2\C=C(c3ccccc3C)SS2)C(=O)c2ccc(OCC(=O)O)c(Cl)c2Cl)SS1,-1%,50µM*,0%,71µM*
c1ccc(NN=C(c2ccccc2)c2cccs2)cc1,16%,7%,0%,-12%
SMILES,EPAC2 agonist,EPAC1 antagonist,EPAC1 ag,EPAC2 antag
CCCCN1C(=O)C(CC(=O)NCc2cccc3ccccc23)CC(C(=O)N2CCCCCC2)=C1C (centres undefined),10%,8%,6%,-1%
COc1ccc(/C=C2/SC(=O)N(NS(=O)(=O)c3ccccc3)C2=S)cc1OC,7%,-12%,1%,-8%
Cc1ccc(C2CC(c3cccs3)=NN2C(=O)CSc2nc(=O)n3cc(C)ccc3n2)cc1 (centres undefined),8%,-10%,112µM*,7%
COc1ccc(NS(=O)(=O)c2ccc(O)c(NC(=O)c3cc4c(C)nn(-c5ccc(F)cc5)c4s3)c2)cc1,-8%,50µM*,-17%,-4%
O=c1cc(-c2ccccc2)nc2c(-c3ccccc3)c(C(F)(F)F)[nH]n12,-5%,?,-5%,18µM*
C[C@H]1CN([C@@H](C)CO)S(=O)(=O)c2ccc(C#Cc3cccnc3)cc2O[C@@H]1CN(C)C(=O)Nc1ccc2c(c1)OCO2,8%,2%,3%,-2%
CC(=O)c1ccc(N2C(=O)C3C(C2=O)C(C(=O)c2ccc(Cl)cc2)N2CCCC32)cc1 (centres undefined),100µM*,-17%,?,240%
Cn1cc(CN2CCC(C(=O)NC(c3ccc(F)cc3)c3ccc4ccccc4n3)CC2)c2ccccc21 (centres undefined),5%,-13%,-7%,14%
CN(C)c1ccc(-c2csc(C(O)c3ccc(F)c(F)c3)n2)cc1 (centres undefined),8%,-6%,-6%,-11%
Cc1ccc(OCc2nc3ccccc3n2C(C)C(=O)Nc2c(C)cccc2C)cc1 (centres undefined),0%,2%,-2%,?
O=C(Nc1cccc(O)c1)c1ccc2c(c1)C(=O)N(Cc1ccco1)C2=O,-3%,-4%,4%,1%
CCc1cc(=O)oc2cc(C)cc(OCC(=O)N[C@@H](CSCc3ccccc3)C(=O)O)c12,7%,-16%,-20%,56µM*
COC(=O)[C@@]12C[C@@H](CC(=O)NCc3ccc(C)o3)C(=O)N(CCc3ccc(OC)c(OC)c3)C1=CCC(C)(C)C2,-2%,-28%,-12%,?
CCN(CC)c1ccc2cc(-c3nnc(-c4ccncc4)o3)c(=O)oc2c1,100µM*,24%,25%,101%
CCC(=O)N1CCc2cc(OC)c(OC)cc2C1COc1ccccc1OC (centres undefined),-1%,16%,10%,45µM*
COc1cc2c(cc1OC)C(COc1ccc(F)cc1)N(C(C)=O)CC2 (centres undefined),2%,6%,-5%,?
CCCCn1c(NS(=O)(=O)c2ccccc2)c(S(=O)(=O)c2ccc(C)cc2)c2nc3ccccc3nc21,-18%,50µM*,-1%,-9%
C=CCN1C(=O)/C(=C/c2ccc(OCC(=O)O)cc2)S/C1=N/c1nccs1,-26%,6%,-9%,50µM*
CCN(CC)c1ccc2cc(C(C)=O)c(=O)oc2c1,?,66%,?,71%
CCOc1cc(/C=C(\C#N)C(=O)Nc2cccc(C(=O)O)c2)ccc1OCc1ccccc1Cl,-2%,-22%,8%,-27%
Fc1ccc(C2=CC(c3ccc(Br)o3)n3ncnc3N2)cc1 (centres undefined),12%,94%,100µM*,52%
